Active and inactive are the calls of the source. Rule for the calls: active = hit-call score of the fitted dose curve at least 0.9, where 1 is the maximum; inactive = score below 0.9.
Biological target: Myc proto-oncogene protein (Homo sapiens) (UniProt P01106)
Assay: ATG_Myc_CIS: Attagene CIS-FACTORIAL HepG2 Assay for human Myelocytomatosis (Myc) Proto-Oncogene Transcription Factor (AID 2282990)
Conditions: HepG2, Attagene cis-reporter transcription factor activity; actives raise or lower the signal
Summary of the method: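 DMSO-normalised, bidirectionally fitted reporter mRNA signal. HepG2 cells transfected with cis reporter constructs, treated 24 h; transcripts detected by RT-PCR, 6-FAM primer extension and CE.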

Myc proto-oncogene protein (Homo sapiens), sequence (P01106 whole entry, looked up): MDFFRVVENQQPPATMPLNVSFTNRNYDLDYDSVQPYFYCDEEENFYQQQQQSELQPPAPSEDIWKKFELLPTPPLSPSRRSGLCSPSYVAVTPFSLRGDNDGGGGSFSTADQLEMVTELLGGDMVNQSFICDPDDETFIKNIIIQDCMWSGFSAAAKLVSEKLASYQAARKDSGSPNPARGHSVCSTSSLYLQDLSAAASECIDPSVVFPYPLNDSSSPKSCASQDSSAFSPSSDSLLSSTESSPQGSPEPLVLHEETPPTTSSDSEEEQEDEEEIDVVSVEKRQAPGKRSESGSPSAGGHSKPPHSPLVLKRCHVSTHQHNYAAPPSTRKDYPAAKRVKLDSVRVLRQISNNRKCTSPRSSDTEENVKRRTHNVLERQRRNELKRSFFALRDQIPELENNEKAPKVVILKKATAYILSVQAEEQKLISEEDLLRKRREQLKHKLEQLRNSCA

outcome, inactive:
CCCCCCCCCC(=O)OC
Cc1c(Cl)cccc1[N+](=O)[O-]
CCCCC(CC)(CO)CO
Nc1ccc2c(O)cc(S(=O)(=O)O)cc2c1
O=CCc1ccccc1
CC(C)CCCCCCc1ccc(OCCOCCO)cc1
C=C(C)C(=O)OCCOCCOCCOCCOC(=O)C(=C)C
[O-]n1ccccc1=S.[O-]n1ccccc1=S.[Zn+2]
O=[N+]([O-])c1cccc(Cl)c1
CC(=O)Nc1ccc(C(=O)CCl)cc1
Cc1ccc(-c2ccccc2)cc1

Test system: not listed separately
Assay: ATG_NF_kB_CIS: Attagene CIS-FACTORIAL HepG2 Assay for human Nuclear Factor Kappa B (NF-kB) (AID 2282991)
Conditions: HepG2 Attagene cis-factorial NF-kB reporter mRNA; actives raise or lower the signal
Summary of the method: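 HepG2 cells transfected with cis-promoter-driven reporter units, so endogenous transcription factor activity is measured. Reporter mRNA quantified 24 h after dosing by RT-PCR and capillary electrophoresis, with bidirectional fitting against DMSO.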

outcome, inactive:
CCCCSCCCC
CC1CC(O)CC(C)(C)C1 (configuration not stated)
CCCOC(=O)c1c(Cl)c(Cl)c(Cl)c(Cl)c1C(=O)OCCC
CC(C)CCOC(=O)c1ccccc1
O=C(O)c1cccnc1C(=O)O
Cc1cccc(Nc2ccccc2)c1
Brc1ccc(Br)c(Br)c1
CCOc1ccc(NC(=O)CC(C)O)cc1 (configuration not stated)
OC[C@H]1O[C@@H]2O[C@H]3[C@H](O)[C@@H](O)[C@@H](O[C@H]4[C@H](O)[C@@H](O)[C@@H](O[C@H]5[C@H](O)[C@@H](O)[C@@H](O[C@H]6[C@H](O)[C@@H](O)[C@@H](O[C@H]7[C@H](O)[C@@H](O)[C@@H](O[C@H]8[C@H](O)[C@@H](O)[C@@H](O[C@H]9[C@H](O)[C@@H](O)[C@@H](O[C@H]1[C@H](O)[C@H]2O)O[C@@H]9CO)O[C@@H]8CO)O[C@@H]7CO)O[C@@H]6CO)O[C@@H]5CO)O[C@@H]4CO)O[C@@H]3CO
CC1(C)O[C@@H]2[C@@H](CO[C@@]3(COS(N)(=O)=O)OC(C)(C)O[C@@H]23)O1
C[N+](C)(C)CCCCCC[N+](C)(C)C
COc1ccc(N=Nc2cc(C)c(N=Nc3ccc(S(=O)(=O)O)cc3)cc2OC)cc1
CC(=O)OCCCc1ccccc1
CCCCOCC
OCC(O)c1ccccc1 (configuration not stated)
CCCCC(CC)COC(C)=O (configuration not stated)
COCCOC(=O)c1ccccc1C(=O)OCCOC
Cc1ccc(OC(=O)c2ccccc2O)cc1
CCCCCCCCCC(=O)OC
Cc1c(Cl)cccc1[N+](=O)[O-]
O=CCc1ccccc1
CC(C)CCCCCCc1ccc(OCCOCCO)cc1
O=[N+]([O-])c1cccc(Cl)c1
Cc1ccc(-c2ccccc2)cc1

AC50, active:
C=C[Si]1(C)O[Si](C)(C=C)O[Si](C)(C=C)O[Si](C)(C=C)O1 (configuration not stated) 19.8 µM
[O-]n1ccccc1=S.[O-]n1ccccc1=S.[Zn+2] 0.999 µM
CC(=O)Nc1ccc(C(=O)CCl)cc1 2.5 µM

Test system: not listed separately
Assay: ATG_NRF2_ARE_CIS: Attagene CIS-FACTORIAL HepG2 Assay for human Nuclear Factor Erythroid 2 Related Factor 2 (NFR2) response to Antioxidant Response Elements (ARE) (AID 2282992);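 for AC50: reporter mRNA level measured by RT-PCR and capillary electrophoresis fluorescence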
Conditions: HepG2 Attagene ARE/NRF2 reporter, transcription factor activity; actives raise or lower the signal
Summary of the method: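 Multiplexed reporter mRNA profiling in HepG2 after a 24 h chemical exposure. Curves fitted in both directions relative to DMSO negative control.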

outcome, inactive:
CCCCSCCCC
CCCCC1(COC(=O)CCC(=O)O)C(=O)N(c2ccccc2)N(c2ccccc2)C1=O
Cc1occc(=O)c1OC(=O)C(C)C
CC(C)(C)c1ccc(C(=O)O)cc1
CC1CC(O)CC(C)(C)C1 (configuration not stated)
CC(C)CCOC(=O)c1ccccc1
O=C(O)c1cccnc1C(=O)O
O=Cc1ccccc1S(=O)(=O)O
Brc1ccc(Br)c(Br)c1
CCOc1ccc(NC(=O)CC(C)O)cc1 (configuration not stated)
CS(=O)(=O)OCCCCOS(C)(=O)=O
OC[C@H]1O[C@@H]2O[C@H]3[C@H](O)[C@@H](O)[C@@H](O[C@H]4[C@H](O)[C@@H](O)[C@@H](O[C@H]5[C@H](O)[C@@H](O)[C@@H](O[C@H]6[C@H](O)[C@@H](O)[C@@H](O[C@H]7[C@H](O)[C@@H](O)[C@@H](O[C@H]8[C@H](O)[C@@H](O)[C@@H](O[C@H]9[C@H](O)[C@@H](O)[C@@H](O[C@H]1[C@H](O)[C@H]2O)O[C@@H]9CO)O[C@@H]8CO)O[C@@H]7CO)O[C@@H]6CO)O[C@@H]5CO)O[C@@H]4CO)O[C@@H]3CO
CC1(C)O[C@@H]2[C@@H](CO[C@@]3(COS(N)(=O)=O)OC(C)(C)O[C@@H]23)O1
CCC(=O)OCCOc1ccccc1
C[N+](C)(C)CCCCCC[N+](C)(C)C
CC(=O)OCCCc1ccccc1
CCCCOCC
OCC(O)c1ccccc1 (configuration not stated)
CCCCC(CC)COC(C)=O (configuration not stated)
CC(C)OCCO
COCCOC(=O)c1ccccc1C(=O)OCCOC
CCCCCCCCCC(=O)OC
Cc1c(Cl)cccc1[N+](=O)[O-]
CCCCC(CC)(CO)CO
Nc1ccc2c(O)cc(S(=O)(=O)O)cc2c1
O=CCc1ccccc1
CC(C)CCCCCCc1ccc(OCCOCCO)cc1
[O-]n1ccccc1=S.[O-]n1ccccc1=S.[Zn+2]
O=[N+]([O-])c1cccc(Cl)c1
Cc1ccc(-c2ccccc2)cc1

AC50, active:
CCCOC(=O)c1c(Cl)c(Cl)c(Cl)c(Cl)c1C(=O)OCCC 55.3 µM
CCC(C)c1cc([N+](=O)[O-])cc([N+](=O)[O-])c1OC(=O)OC(C)C (configuration not stated) 5.1 µM
Cc1cccc(Nc2ccccc2)c1 70.6 µM
C=C[Si]1(C)O[Si](C)(C=C)O[Si](C)(C=C)O[Si](C)(C=C)O1 (configuration not stated) 12 µM
COc1ccc(N=Nc2cc(C)c(N=Nc3ccc(S(=O)(=O)O)cc3)cc2OC)cc1 25.7 µM
COC(=O)C=C(C)CCC=C(C)C 36.1 µM
Cc1ccc(OC(=O)c2ccccc2O)cc1 51.2 µM
C=C(C)C(=O)OCCOCCOCCOCCOC(=O)C(=C)C 69.7 µM
CC(=O)Nc1ccc(C(=O)CCl)cc1 0.41 µM

— PubChem BioAssay (EPA / NIEHS)
